# Test results taken from PubChem BioAssay (EPA / NIEHS).
# Inconclusive results are not listed. Calls of active or inactive are those of the source. How the source made its calls, unless noted: active means hit-call score of the fitted dose curve at least 0.9, where 1 is the maximum; inactive means score below 0.9.
# Legend:
# [1] = ATG_NFI_CIS: Attagene CIS-FACTORIAL HepG2 Assay for human Nuclear Factor I (NFI) (AID 2282989); conditions: HepG2 cis-regulatory reporter, NFI response element transcription; actives raise or lower the signal
# Method in brief: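 Multiplexed cis-reporter system in human HepG2 cells reports native TF activity as reporter mRNA induction 24 h post-dose. Fragments labelled with 6-FAM, HpaI-digested and resolved by capillary electrophoresis; activity fitted both directions versus DMSO.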
# [2] = biological target: Myc proto-oncogene protein (Homo sapiens) (UniProt P01106); experiment: ATG_Myc_CIS: Attagene CIS-FACTORIAL HepG2 Assay for human Myelocytomatosis (Myc) Proto-Oncogene Transcription Factor (AID 2282990); conditions: HepG2, Attagene cis-reporter transcription factor activity; actives raise or lower the signal
# Sequence of Myc proto-oncogene protein (Homo sapiens) (P01106 whole entry, looked up, the tested form may be a part): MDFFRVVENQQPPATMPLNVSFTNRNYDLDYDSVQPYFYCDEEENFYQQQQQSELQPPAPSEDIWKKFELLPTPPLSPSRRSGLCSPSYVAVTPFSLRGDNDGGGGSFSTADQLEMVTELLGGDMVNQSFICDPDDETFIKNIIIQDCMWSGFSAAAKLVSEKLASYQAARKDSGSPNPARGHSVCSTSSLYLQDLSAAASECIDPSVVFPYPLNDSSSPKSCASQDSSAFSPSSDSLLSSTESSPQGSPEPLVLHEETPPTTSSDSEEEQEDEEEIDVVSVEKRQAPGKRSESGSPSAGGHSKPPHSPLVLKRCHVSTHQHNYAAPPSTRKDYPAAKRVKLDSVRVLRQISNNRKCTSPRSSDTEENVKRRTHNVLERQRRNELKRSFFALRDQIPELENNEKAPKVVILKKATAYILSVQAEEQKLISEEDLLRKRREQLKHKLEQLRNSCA
# Method in brief: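 After 24 h chemical treatment of HepG2 cells carrying multiplexed cis-regulated reporter constructs, reporter transcripts quantified by RT-PCR and capillary electrophoresis of fluorescent fragments. Gain or loss fitted against DMSO baseline.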
# [3] = ATG_NF_kB_CIS: Attagene CIS-FACTORIAL HepG2 Assay for human Nuclear Factor Kappa B (NF-kB) (AID 2282991); conditions: HepG2 Attagene cis-factorial NF-kB reporter mRNA; actives raise or lower the signal
# Method in brief: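 HepG2 cells transiently transfected with multiplexed cis-element reporter units measuring endogenous transcription factor activity; reporter mRNA read 24 h after dosing by RT-PCR, fluorescent labelling, HpaI digestion and capillary electrophoresis. Bidirectional fit against DMSO baseline.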
# [4] = ATG_NRF2_ARE_CIS: Attagene CIS-FACTORIAL HepG2 Assay for human Nuclear Factor Erythroid 2 Related Factor 2 (NFR2) response to Antioxidant Response Elements (ARE) (AID 2282992); conditions: HepG2 Attagene ARE/NRF2 reporter, transcription factor activity; actives raise or lower the signal;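 on AC50: reporter mRNA level measured by RT-PCR and capillary electrophoresis fluorescence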
# Method in brief: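 Multiplexed reporter mRNA profiling in HepG2 after a 24 h chemical exposure. Curves fitted in both directions relative to DMSO negative control.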
# [5] = ATG_Oct_MLP_CIS: Attagene CIS-FACTORIAL HepG2 Assay for human Octamer-Binding Transcription Factor (Oct) (AID 2282993); conditions: HepG2 Attagene cis-factorial Oct reporter, mRNA; actives raise or lower the signal
# Method in brief: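 After 24 h compound exposure, transfected HepG2 cells were lysed for total RNA; reporter-specific cDNA was PCR-amplified, fluorescently labelled and sized by capillary electrophoresis. Bidirectional curve fitting used DMSO as baseline.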
# [6] = biological target: Cellular tumor antigen p53 (Homo sapiens) (UniProt P04637); experiment: ATG_p53_CIS: Attagene CIS-FACTORIAL HepG2 Assay for human p53 Transcription Factor (AID 2282994); conditions: HepG2 p53 cis-element reporter, Attagene mRNA; actives raise or lower the signal
# Sequence of Cellular tumor antigen p53 (Homo sapiens) (P04637 whole entry, looked up): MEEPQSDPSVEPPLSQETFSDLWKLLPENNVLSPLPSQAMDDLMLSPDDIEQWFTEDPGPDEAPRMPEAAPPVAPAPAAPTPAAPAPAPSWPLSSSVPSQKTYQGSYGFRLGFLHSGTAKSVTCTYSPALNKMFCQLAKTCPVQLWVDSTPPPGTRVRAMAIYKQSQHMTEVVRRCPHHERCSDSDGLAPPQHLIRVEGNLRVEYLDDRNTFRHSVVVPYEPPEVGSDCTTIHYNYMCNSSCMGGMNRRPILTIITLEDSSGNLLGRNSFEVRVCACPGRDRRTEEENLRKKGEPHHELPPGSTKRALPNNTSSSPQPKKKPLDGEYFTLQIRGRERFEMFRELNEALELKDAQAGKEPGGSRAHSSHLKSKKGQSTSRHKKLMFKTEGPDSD
# Method in brief: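 Multiplexed reporter mRNA assay in human HepG2 liver cells; cis-regulated units report endogenous factor activity. Values come from bidirectional curve fitting against DMSO negative control after 24 h treatment.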
# [7] = biological target: Peroxisome proliferator-activated receptor gamma (Homo sapiens) (UniProt P37231); experiment: ATG_PPARg_TRANS: Attagene TRANS-FACTORIAL HepG2 Assay for human Peroxisome Proliferator-activated Receptor-gamma (PPARg) (AID 2283007; active means hit-call score of the fitted dose curve at least 0.9, where 1 is the maximum)
# Sequence of Peroxisome proliferator-activated receptor gamma (Homo sapiens) (P37231 whole entry, looked up, the tested form may be a part): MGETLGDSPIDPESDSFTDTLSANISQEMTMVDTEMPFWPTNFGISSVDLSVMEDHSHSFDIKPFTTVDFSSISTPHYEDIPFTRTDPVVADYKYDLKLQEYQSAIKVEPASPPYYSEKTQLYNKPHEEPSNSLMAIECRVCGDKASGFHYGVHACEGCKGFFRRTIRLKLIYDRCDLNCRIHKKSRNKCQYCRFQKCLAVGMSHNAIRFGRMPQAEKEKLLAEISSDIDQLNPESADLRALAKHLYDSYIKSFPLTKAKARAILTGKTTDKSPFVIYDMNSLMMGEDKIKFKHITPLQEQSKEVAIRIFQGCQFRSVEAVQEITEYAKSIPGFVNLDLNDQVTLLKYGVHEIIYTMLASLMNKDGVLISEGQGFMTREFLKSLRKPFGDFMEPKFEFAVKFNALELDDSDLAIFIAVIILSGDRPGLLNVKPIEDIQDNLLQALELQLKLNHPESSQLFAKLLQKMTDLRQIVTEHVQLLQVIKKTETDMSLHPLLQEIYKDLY
# Method in brief: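 HepG2 cells transiently transfected with multiplexed GAL4-UAS reporter units and exogenous chimeric NR-Gal4 proteins; reporter mRNA quantified after 24 h compound exposure by RT-PCR, fluorescent labelling, HpaI digestion and capillary electrophoresis; gain-of-signal fitted versus DMSO baseline.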
# [8] = biological target: Nuclear receptor subfamily 1 group I member 2 (Homo sapiens) (UniProt O75469); experiment: ATG_PXR_TRANS: Attagene TRANS-FACTORIAL HepG2 Assay for human Pregnane X Receptor (PXR) (AID 2283008; active means hit-call score of the fitted dose curve at least 0.9, where 1 is the maximum)
# Sequence of Nuclear receptor subfamily 1 group I member 2 (Homo sapiens) (O75469 whole entry, looked up, the tested form may be a part): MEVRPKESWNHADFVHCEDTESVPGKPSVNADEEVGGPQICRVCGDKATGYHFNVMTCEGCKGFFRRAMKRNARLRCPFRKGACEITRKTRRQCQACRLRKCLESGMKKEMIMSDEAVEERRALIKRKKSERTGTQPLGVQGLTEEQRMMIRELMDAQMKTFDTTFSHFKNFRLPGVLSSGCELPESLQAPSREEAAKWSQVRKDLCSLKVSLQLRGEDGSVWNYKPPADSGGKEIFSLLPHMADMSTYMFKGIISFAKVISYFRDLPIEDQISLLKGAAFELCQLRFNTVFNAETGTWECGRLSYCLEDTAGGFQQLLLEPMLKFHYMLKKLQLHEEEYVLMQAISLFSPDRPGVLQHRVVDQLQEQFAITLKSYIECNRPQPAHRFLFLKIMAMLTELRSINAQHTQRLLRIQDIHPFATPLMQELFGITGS
# Method in brief: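 Measures mRNA induction of a GAL4-UAS-driven reporter in human HepG2 cells transiently expressing PXR fused to Gal4, following 24 h treatment. DMSO served as negative control and baseline.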
# [9] = biological target: human Retinoic Acid Receptor gamma (RARg), RARG (gene 5916) (UniProt P13631); experiment: ATG_RARg_TRANS: Attagene TRANS-FACTORIAL HepG2 Assay for human Retinoic Acid Receptor gamma (RARg) (AID 2283009; active means hit-call score of the fitted dose curve at least 0.9, where 1 is the maximum)
# Sequence of human Retinoic Acid Receptor gamma (RARg), RARG (gene 5916) (P13631 whole entry, looked up, the tested form may be a part): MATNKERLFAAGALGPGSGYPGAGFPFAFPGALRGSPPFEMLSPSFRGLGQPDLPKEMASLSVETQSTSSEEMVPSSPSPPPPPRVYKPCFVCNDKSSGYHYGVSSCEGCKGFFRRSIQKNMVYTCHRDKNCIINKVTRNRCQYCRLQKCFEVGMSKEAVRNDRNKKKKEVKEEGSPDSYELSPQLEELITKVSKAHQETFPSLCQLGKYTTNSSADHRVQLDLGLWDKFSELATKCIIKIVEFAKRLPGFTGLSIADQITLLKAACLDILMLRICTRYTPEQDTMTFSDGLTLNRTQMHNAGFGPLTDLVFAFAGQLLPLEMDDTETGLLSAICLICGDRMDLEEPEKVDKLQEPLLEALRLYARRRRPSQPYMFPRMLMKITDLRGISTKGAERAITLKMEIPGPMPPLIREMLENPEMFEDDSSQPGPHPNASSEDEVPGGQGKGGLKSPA
# Method in brief: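 HepG2 cells transiently transfected with multiplexed reporter units expressing chimeric RARg-GAL4 and GAL4-UAS-driven reporters; 24 h compound exposure. Reporter mRNA quantified by RT-PCR with fluorescent labelling and capillary electrophoresis; gain-of-signal fitted relative to DMSO baseline.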
# [10] = biological target: human RAR-related Orphan Receptor beta (RORb), RORB (gene 6096) (UniProt Q92753); experiment: ATG_RORb_TRANS: Attagene TRANS-FACTORIAL HepG2 Assay for human RAR-related Orphan Receptor beta (RORb) (AID 2283010; active means hit-call score of the fitted dose curve at least 0.9, where 1 is the maximum)
# Sequence of human RAR-related Orphan Receptor beta (RORb), RORB (gene 6096) (Q92753 whole entry, looked up, the tested form may be a part): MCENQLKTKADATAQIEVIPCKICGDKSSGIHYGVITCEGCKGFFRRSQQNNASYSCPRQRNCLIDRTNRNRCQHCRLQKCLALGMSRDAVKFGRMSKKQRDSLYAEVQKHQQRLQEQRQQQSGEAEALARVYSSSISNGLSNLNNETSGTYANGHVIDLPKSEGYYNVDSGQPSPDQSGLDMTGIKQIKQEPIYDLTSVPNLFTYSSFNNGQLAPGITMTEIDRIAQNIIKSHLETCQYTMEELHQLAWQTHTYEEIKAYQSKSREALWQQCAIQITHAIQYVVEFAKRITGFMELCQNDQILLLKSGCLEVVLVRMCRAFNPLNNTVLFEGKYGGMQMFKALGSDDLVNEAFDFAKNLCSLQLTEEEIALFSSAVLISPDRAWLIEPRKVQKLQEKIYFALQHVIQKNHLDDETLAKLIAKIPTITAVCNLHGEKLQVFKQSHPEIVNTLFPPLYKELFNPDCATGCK
# Method in brief: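 HepG2 cells were transiently transfected with multiplexed GAL4-UAS reporter units expressing chimeric nuclear receptor–GAL4 proteins, then dosed for 24 h. Reporter mRNA was quantified by RT-PCR with fluorescent labelling and capillary electrophoresis; gain of signal was fitted relative to DMSO.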
# [11] = biological target: human Peroxisome Proliferator-activated Receptor alpha (PPARa), PPARA (gene 5465) (UniProt Q07869); experiment: ATG_PPARa_TRANS: Attagene TRANS-FACTORIAL HepG2 Assay for human Peroxisome Proliferator-activated Receptor alpha (PPARa) (AID 2283001; active means hit-call score of the fitted dose curve at least 0.9, where 1 is the maximum)
# Sequence of human Peroxisome Proliferator-activated Receptor alpha (PPARa), PPARA (gene 5465) (Q07869 whole entry, looked up, the tested form may be a part): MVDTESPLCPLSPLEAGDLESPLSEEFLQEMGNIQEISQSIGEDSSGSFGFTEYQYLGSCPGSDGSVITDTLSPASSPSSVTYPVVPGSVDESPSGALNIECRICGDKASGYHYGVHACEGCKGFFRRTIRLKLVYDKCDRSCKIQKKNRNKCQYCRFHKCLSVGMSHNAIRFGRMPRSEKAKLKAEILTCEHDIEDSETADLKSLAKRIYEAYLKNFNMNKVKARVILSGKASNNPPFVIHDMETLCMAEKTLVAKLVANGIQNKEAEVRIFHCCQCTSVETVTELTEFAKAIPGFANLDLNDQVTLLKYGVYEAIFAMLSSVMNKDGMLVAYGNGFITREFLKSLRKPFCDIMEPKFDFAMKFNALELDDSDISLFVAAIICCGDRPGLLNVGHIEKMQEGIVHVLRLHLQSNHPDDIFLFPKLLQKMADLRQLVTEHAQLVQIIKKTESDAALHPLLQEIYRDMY
# Method in brief: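 Reporter transcripts from GAL4-UAS units in transfected HepG2 were quantified 24 h after dosing. Detection used reverse transcription, PCR, fluorescent primer extension and capillary electrophoresis, with DMSO as baseline.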
# [12] = biological target: human Peroxisome Proliferator-activated Receptor delta (PPARd), PPARD (gene 5467) (UniProt Q03181); experiment: ATG_PPARd_TRANS: Attagene TRANS-FACTORIAL HepG2 Assay for human Peroxisome Proliferator-activated Receptor delta (PPARd) (AID 2283002; active means hit-call score of the fitted dose curve at least 0.9, where 1 is the maximum)
# Sequence of human Peroxisome Proliferator-activated Receptor delta (PPARd), PPARD (gene 5467) (Q03181 whole entry, looked up, the tested form may be a part): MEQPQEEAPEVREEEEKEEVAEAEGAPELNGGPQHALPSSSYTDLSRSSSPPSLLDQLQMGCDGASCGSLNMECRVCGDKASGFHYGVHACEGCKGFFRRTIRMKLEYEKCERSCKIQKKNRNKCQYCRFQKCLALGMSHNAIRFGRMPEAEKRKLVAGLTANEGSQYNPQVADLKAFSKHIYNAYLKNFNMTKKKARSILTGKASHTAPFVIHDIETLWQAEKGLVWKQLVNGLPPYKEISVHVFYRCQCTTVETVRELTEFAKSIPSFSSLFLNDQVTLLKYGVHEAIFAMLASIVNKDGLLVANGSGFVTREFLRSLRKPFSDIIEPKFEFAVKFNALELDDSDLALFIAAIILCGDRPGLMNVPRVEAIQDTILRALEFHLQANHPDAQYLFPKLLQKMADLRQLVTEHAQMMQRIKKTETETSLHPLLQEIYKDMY
# Method in brief: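 Read-out is induced reporter mRNA, quantified by RT-PCR with fluorescent labelling and capillary electrophoresis after 24 h dosing. Cells are HepG2 transiently carrying multiple GAL4-UAS reporter units driven by exogenous NR-GAL4 chimeras; DMSO serves as baseline.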
# [13] = biological target: Retinoic acid receptor alpha (Homo sapiens) (UniProt P10276); experiment: ATG_RARa_TRANS: Attagene TRANS-FACTORIAL HepG2 Assay for human Retinoic Acid Receptor alpha (RARa) (AID 2283005; active means hit-call score of the fitted dose curve at least 0.9, where 1 is the maximum)
# Sequence of Retinoic acid receptor alpha (Homo sapiens) (P10276 whole entry, looked up, the tested form may be a part): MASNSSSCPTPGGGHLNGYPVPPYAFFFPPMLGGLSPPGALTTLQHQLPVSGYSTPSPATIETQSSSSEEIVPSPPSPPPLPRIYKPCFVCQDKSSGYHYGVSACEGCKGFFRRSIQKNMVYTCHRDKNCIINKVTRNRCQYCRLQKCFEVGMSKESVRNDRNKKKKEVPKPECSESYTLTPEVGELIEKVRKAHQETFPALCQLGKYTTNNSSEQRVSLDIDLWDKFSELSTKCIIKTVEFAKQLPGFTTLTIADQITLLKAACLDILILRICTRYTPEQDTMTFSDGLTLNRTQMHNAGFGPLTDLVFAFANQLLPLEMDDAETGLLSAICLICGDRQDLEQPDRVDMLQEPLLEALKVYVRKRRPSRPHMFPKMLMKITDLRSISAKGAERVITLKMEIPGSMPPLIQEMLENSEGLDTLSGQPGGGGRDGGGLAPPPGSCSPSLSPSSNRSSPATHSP
# Method in brief: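 Reporter transcripts, measured by RT-PCR with fluorescent labeling and capillary electrophoresis after 24 h dosing, reflect activity of an exogenous human RARa–GAL4 fusion in transiently transfected HepG2. Fitted for increase relative to DMSO.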
# [14] = biological target: human Retinoic Acid Receptor beta (RARb), RARB (gene 5915) (UniProt P10826); experiment: ATG_RARb_TRANS: Attagene TRANS-FACTORIAL HepG2 Assay for human Retinoic Acid Receptor beta (AID 2283004; active means hit-call score of the fitted dose curve at least 0.9, where 1 is the maximum)
# Sequence of human Retinoic Acid Receptor beta (RARb), RARB (gene 5915) (P10826 whole entry, looked up, the tested form may be a part): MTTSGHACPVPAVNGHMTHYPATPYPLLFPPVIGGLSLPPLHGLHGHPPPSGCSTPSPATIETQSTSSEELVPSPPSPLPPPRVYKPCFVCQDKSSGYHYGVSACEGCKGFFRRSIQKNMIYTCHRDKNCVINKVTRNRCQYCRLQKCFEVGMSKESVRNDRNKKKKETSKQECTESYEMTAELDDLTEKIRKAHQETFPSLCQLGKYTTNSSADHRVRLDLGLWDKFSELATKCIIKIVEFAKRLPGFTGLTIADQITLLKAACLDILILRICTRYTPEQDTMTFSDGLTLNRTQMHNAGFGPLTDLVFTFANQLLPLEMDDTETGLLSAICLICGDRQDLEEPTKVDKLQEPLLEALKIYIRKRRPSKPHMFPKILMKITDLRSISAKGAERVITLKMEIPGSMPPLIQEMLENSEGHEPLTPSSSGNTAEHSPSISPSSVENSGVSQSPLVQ
# Method in brief: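 HepG2, transient MRTU transfection, NR–Gal4 chimera, 24 h treatment; RT-PCR plus CE fluorescence detection of reporter mRNA; gain of signal vs DMSO.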
# [15] = BSK_3C_TissueFactor: BioMAP Diversity Plus: 3C Assay for Tissue Factor Biomarker Activity (AID 2282997); conditions: BioMAP 3C HUVEC, tissue factor biomarker readout; actives raise or lower the signal
# Method in brief: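 Values derive from bidirectional curve fitting against DMSO of Tissue Factor ELISA signals, taken 24 h after dosing primary human umbilical vein endothelial cells.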
# [16] = BSK_3C_uPAR: BioMAP Diversity Plus: 3C Assay for Urokinase-type plasminogen activator receptor (uPAR) Biomarker Activity (AID 2282998); conditions: BioMAP 3C HUVEC, uPAR biomarker ELISA; actives raise or lower the signal
# Method in brief: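 Values derive from bidirectional curve fitting relative to DMSO, which served as baseline of activity. uPAR was measured by ELISA in human umbilical vein endothelial primary cultures 24 h after compound addition.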
# [17] = BSK_3C_VCAM1: BioMAP Diversity Plus: 3C Assay for Vascular cell adhesion molecule 1 (VCAM1) Biomarker Activity (AID 2282999); conditions: BioMAP 3C HUVEC, VCAM1 ELISA, cytokine-stimulated; actives raise or lower the signal
# Method in brief: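 Endothelial cells from human umbilical vein are treated with test chemical. At 24 h, VCAM-1 is measured by ELISA, and responses in either direction are fitted relative to DMSO.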
# [18] = BSK_4H_Eotaxin3: BioMAP Diversity Plus: 4H Assay for Eotaxin 3 Biomarker Activity (AID 2283000); conditions: primary human endothelial cells (HUVEC); actives raise or lower the signal;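 further: CCL26 protein level quantified by ELISA in parallel with SRB cytotoxicity check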
# Method in brief: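 Endothelial primary cells (human umbilical vein) exposed to compound for 24 h. ELISA detection of Eotaxin-3.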
# [19] = read-out: Intercellular Adhesion Molecule 1 (ICAM1), ICAM1 (gene 3383); experiment: BSK_3C_ICAM1: BioMAP Diversity Plus: 3C Assay for Intercellular Adhesion Molecule 1 (ICAM1) Biomarker Activity (AID 2283003); conditions: primary human endothelial cells (HUVEC); actives raise or lower the signal
# Method in brief: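 Primary human umbilical vein endothelial cells in the BioMAP 3C system were exposed to chemicals for 24 h, then ICAM-1 was quantified by ELISA. Activity was fitted bidirectionally against the DMSO negative control baseline.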
compound,measurement,setting,value
C=Cc1ccc(C)cc1,outcome,[1],inactive
same,outcome,[2],inactive
same,outcome,[3],inactive
same,outcome,[4],inactive
same,outcome,[5],inactive
same,outcome,[6],inactive
same,outcome,[7],inactive
same,outcome,[8],inactive
Nc1ccn([C@H]2CS[C@@H](CO)O2)c(=O)n1,outcome,[1],inactive
same,outcome,[2],inactive
same,outcome,[3],inactive
same,outcome,[4],inactive
same,outcome,[5],inactive
same,outcome,[6],inactive
same,outcome,[9],inactive
CC(C)CCOC(=O)c1ccccc1,outcome,[1],inactive
same,outcome,[2],inactive
same,outcome,[3],inactive
same,outcome,[4],inactive
same,outcome,[5],inactive
same,outcome,[6],inactive
same,outcome,[10],inactive
COc1ccc(COC(C)=O)cc1,outcome,[1],inactive
same,outcome,[2],inactive
same,outcome,[3],inactive
same,outcome,[4],inactive
same,outcome,[5],inactive
same,outcome,[11],inactive
same,outcome,[12],inactive
CN(C)c1ccncc1,outcome,[1],inactive
same,outcome,[2],inactive
same,outcome,[3],inactive
same,outcome,[4],inactive
same,outcome,[5],inactive
same,outcome,[11],inactive
same,outcome,[12],inactive
same,outcome,[13],inactive
same,outcome,[8],inactive
CN(C)CCOc1ccc(/C(=C(/CCCl)c2ccccc2)c2ccccc2)cc1,outcome,[1],inactive
same,outcome,[2],inactive
same,outcome,[3],inactive
same,AC50,[4],2.47 µM (active)
same,outcome,[5],inactive
same,outcome,[6],inactive
same,outcome,[8],inactive
same,outcome,[9],inactive
C=C1CC[C@H](O)C/C1=C/C=C1\CCC[C@]2(C)[C@@H]([C@H](C)/C=C/[C@H](C)C(C)C)CC[C@@H]12,outcome,[1],inactive
same,outcome,[2],inactive
same,AC50,[3],44.5 µM (active)
same,AC50,[4],27 µM (active)
same,outcome,[5],inactive
same,outcome,[6],inactive
same,outcome,[7],inactive
same,AC50,[8],3.81 µM (active)
O=C1OC(=O)c2c(Br)c(Br)c(Br)c(Br)c21,outcome,[1],inactive
same,outcome,[2],inactive
same,outcome,[3],inactive
same,AC50,[4],100 µM (active)
same,outcome,[5],inactive
same,outcome,[11],inactive
same,outcome,[12],inactive
same,outcome,[7],inactive
same,outcome,[8],inactive
same,outcome,[9],inactive
CC(=O)OCCCc1ccccc1,outcome,[1],inactive
same,outcome,[2],inactive
same,outcome,[3],inactive
same,outcome,[4],inactive
same,outcome,[5],inactive
same,outcome,[6],inactive
same,outcome,[13],inactive
same,outcome,[8],inactive
same,outcome,[9],inactive
CC1(C)C(=O)N(Cl)C(=O)N1Br,outcome,[1],inactive
same,outcome,[2],inactive
same,outcome,[3],inactive
same,outcome,[4],inactive
same,outcome,[5],inactive
same,outcome,[11],inactive
same,outcome,[14],inactive
same,outcome,[13],inactive
same,outcome,[7],inactive
Nc1c(S(=O)(=O)O)cc(Br)c2c1C(=O)c1ccccc1C2=O,outcome,[1],inactive
same,outcome,[2],inactive
same,outcome,[3],inactive
same,AC50,[4],73.8 µM (active)
same,outcome,[5],inactive
same,outcome,[11],inactive
same,AC50,[7],27.5 µM (active)
same,AC50,[8],40.2 µM (active)
Cc1ccc(N)c(S(=O)(=O)O)c1,outcome,[1],inactive
same,outcome,[2],inactive
same,outcome,[3],inactive
same,outcome,[4],inactive
same,outcome,[5],inactive
same,outcome,[6],inactive
same,outcome,[7],inactive
same,outcome,[8],inactive
C=C(C)[C@H]1CC=C(C)C(=O)C1,outcome,[1],inactive
same,outcome,[2],inactive
same,outcome,[3],inactive
same,outcome,[4],inactive
same,outcome,[5],inactive
same,outcome,[15],inactive
same,outcome,[16],inactive
same,outcome,[17],inactive
same,outcome,[18],inactive
same,outcome,[11],inactive
same,outcome,[19],inactive
same,AC50,[7],68.7 µM (active)
